# A selection: hits, their analogues and other compounds. The true share with any hit is near 2.4%.
# CHT PAM = human CHT allosteric activation. Q9GZV3. CHT-expressing cells, membrane potential dye, choline EC20; stronger effect = higher value; LV-AA mutant CHT in HEK293 cells. B-score at 10 µM. 0.49% of 310,000 active. AID 488977;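 active = initial fluorescence not abnormally high and integrated response B-score, plate-corrected, over 3 SD above library mean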
# Target sequence (Q9GZV3 whole entry, looked up): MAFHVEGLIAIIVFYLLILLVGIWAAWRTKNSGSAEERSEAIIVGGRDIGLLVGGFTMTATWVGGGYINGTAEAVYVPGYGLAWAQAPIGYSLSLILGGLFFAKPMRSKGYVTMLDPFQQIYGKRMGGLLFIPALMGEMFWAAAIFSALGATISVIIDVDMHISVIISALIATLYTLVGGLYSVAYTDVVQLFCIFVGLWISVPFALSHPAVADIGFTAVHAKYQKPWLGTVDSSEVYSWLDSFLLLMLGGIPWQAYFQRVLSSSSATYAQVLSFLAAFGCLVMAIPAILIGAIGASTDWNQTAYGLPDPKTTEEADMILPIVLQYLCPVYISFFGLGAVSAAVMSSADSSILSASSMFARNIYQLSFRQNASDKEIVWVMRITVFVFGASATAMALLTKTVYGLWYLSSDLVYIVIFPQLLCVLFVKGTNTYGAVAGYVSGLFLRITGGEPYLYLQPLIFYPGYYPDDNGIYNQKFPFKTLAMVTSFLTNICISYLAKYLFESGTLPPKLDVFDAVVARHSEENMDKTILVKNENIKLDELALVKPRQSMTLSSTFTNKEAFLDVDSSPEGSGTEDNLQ
# TMEM16A inh = blocks the mouse calcium-activated chloride channel TMEM16A. Q8BHY3. HEK293 TMEM16A/YFP iodide influx fluorescence, ionomycin. normalized B-score (activity score, 25-100; higher = stronger inhibition) at 10 µM. 1.2% of 310,000 active. AID 588511;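 active = ratio plate-corrected score three or more library SD toward inhibition, starting fluorescence score within five deviations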;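 also: score derived from kinetic fluorescence span divided by baseline fluorescence per well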
# CHT block = inhibits the human high affinity choline transporter; Q9GZV3; CHT-expressing cells, membrane potential dye, choline response; stronger effect = lower value; B-score at 10 µM; 0.86% of 310,000 active; AID 488975;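 active = B-score over 3 SD under the library average, and starting fluorescence ratio not unusually high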;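 also: choline stimulus applied at its EC90 after an EC20 pre-addition; B-score computed on integrated fluorescence ratio after choline addition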
# ANO1 activ = activates or potentiates the mouse TMEM16A chloride channel. B-score at 10 µM. Q8BHY3. 0.3% of 340,000 active. HEK293 TMEM16A/YFP-H148Q/I152L, iodide quench fluorescence; stronger effect = lower value;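 active = fluorescence-ratio B-score plate-corrected deviation score at least 3 library SD below zero, with starting fluorescence score within 5 deviations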;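 also: channel opened by trigger with iodide after compound preincubation; score built on the fluorescence ratio of max minus min over baseline; more negative score means more quench and so TMEM16A activation or potentiation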
# CHT act confirm = human CHT activation, confirmatory screen | 91% of 2,500 active | CHT-expressing cells, membrane potential dye fluorescence (FDSS); % of choline EC20–EC90 response window; HEK293 expressing CHT LV-AA mutant; choline added at its EC20 | activation, % at 10 µM | shares compounds with CHT PAM;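 active = primary screen active, with duplicate mean activation above negative control mean plus 3 SD, cut at about 11% in these data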
# HEK293 MP dye = CHT activator counter-screen hit in parental HEK293 cells; membrane potential dye fluorescence (FDSS); measured after EC20 choline addition; ratio readout change at 10 µM, hits read low; AID 623908; shares compounds with CHT PAM; 62% of 2,500 active;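 active = duplicate-averaged ratio beyond 3 SD from buffer wells, up or down, though filed actives are nearly all decreases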
# TMEM16A reconf = reconfirmed blocker of mouse TMEM16A calcium-activated chloride channel; HEK293 TMEM16A/YFP-H148Q, iodide quench fluorescence; ionomycin added to raise cell calcium; 39% of 2,300 active; shares compounds with TMEM16A inh; inhibition, % at 10 µM; AID 652189;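 active = mean duplicate percent inhibition, scaled so buffer wells are 0 and the reference blocker 100, over three buffer SD above buffer mean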
# HEK293 Ca mobil = alters calcium mobilization in TMEM16A HEK293 cells, counter-screen; shares compounds with TMEM16A inh; TMEM16A/YFP HEK293, Fluo4 calcium mobilization; calcium response (% of ionomycin), % at 10 µM; 2% of 2,300 active; AID 652231;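 active = duplicate-averaged calcium signal over 20% of the ionomycin maximum, relative to buffer baseline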;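 also: each well's signal is peak minus trough fluorescence divided by its pre-addition baseline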
# Parental YFP cnt = parental YFP-HEK293 iodide quench counter-screen activity | shares compounds with TMEM16A inh | ionomycin | YFP ratio F(max-min)/F0 at 10 µM | 2,300 tested, under 10 active | AID 652233;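 active = yellow fluorescent protein signal ratio exceeding the buffer control mean by over 5 SD of those controls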;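 also: ratio is mean of duplicate wells from kinetic YFP trace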
# ClC-1 inh = selectivity of TMEM16A inhibitors: inhibition of rat ClC-1 chloride channel; shares compounds with TMEM16A inh; ratio percent, % at 10 µM; CHO ClC-1-YFP, iodide influx fluorescence quench; iodide control reads 0, buffer control 100; 2,300 tested, under 10 active; AID 652236;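 active = duplicate-mean ratio percent above the mean of iodide-only control wells, which defines zero, plus 5 of their SD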;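 also: higher percent means stronger block of ClC-1 iodide influx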
# Numbers stand for hits; – = inactive; · = not tested or not shown.
SMILES,CHT PAM,TMEM16A inh,CHT block,ANO1 activ,TMEM16A reconf,HEK293 Ca mobil,Parental YFP cnt,ClC-1 inh,others
CCOP(=O)(OCC)C(NC(=O)c1ccc(C)cc1)=C(Cl)Cl,–,–,–,–,·,·,·,·,
O=[N+]([O-])c1ccc(N2CCCC(C(F)(F)F)C2)c2ccncc12 (stereo not given),–,100,–,–,20%,–,–,–,
C=CCn1c(O)c(C=Nc2ccc(N(CC)CC)cc2)c(=O)[nH]c1=O,–,–,–,–,·,·,·,·,
Cc1cccc(-n2c(O)c(/C=C3/C(c4ccccc4)=Nc4ccccc43)c(=O)[nH]c2=O)c1,–,–,–,–,·,·,·,·,
CCN(CC)C1=NC(=[N+](CC)CC)c2ccccc21,8.7,–,–,–,·,·,·,·,CHT act confirm=64;HEK293 MP dye=-56
Cn1nc(-c2ccc(OCC(=O)N3CCN(Cc4ccccc4)CC3)cc2)c2ccccc2c1=O,–,100,–,–,20%,–,–,–,
CCN(CC)c1ccc(N=Cc2c(O)n(-c3ccc(Cl)cc3)c(=O)[nH]c2=O)cc1,–,–,–,–,–,–,–,–,
CCCNC(=O)N1[C@H]2CC[C@@H]1C(C(=O)OC)=C(c1ccc(F)cc1OCc1ccccc1)C2,·,·,·,–,·,·,·,·,
c1ccc(CCN2CCC(N3CCN(c4ccccc4)CC3)CC2)cc1,–,25,–,–,–,–,–,–,
N=C1c2ccccc2CN1NC(=O)c1ccccc1,–,–,–,–,·,·,·,·,
Clc1ccc(CCNCc2ccncc2)c(Cl)c1,–,25,–,–,–,–,–,–,
COC(=O)C1=C(c2cccc(OC)c2OC)C[C@@H]2CC[C@H]1N2C(=O)NCCS(C)=O (stereo not given in full),–,100,–,–,–,–,–,–,
CCOC(=O)C1(CCc2ccccc2)CCN(Cc2ccc3c(c2)OCCO3)CC1,–,25,–,–,–,–,–,–,
O=C(Nc1ccc(C(F)(F)F)cc1)c1cccn(Cc2ccc3c(c2)OC(F)(F)O3)c1=O,–,25,–,–,–,–,–,–,
O=c1[nH]c(=O)n(CCC2=CCCCC2)c(O)c1C=NC1CCN(Cc2ccccc2)CC1,–,25,–,–,–,–,–,–,
NCCNc1ccc([N+](=O)[O-])c2cccnc12,6.6,–,–,–,·,·,·,·,CHT act confirm=32;HEK293 MP dye=-72
O=c1[nH]c(=S)[nH]c(O)c1N=Nc1cc(S(=O)(=O)Nc2ccc(Cl)cc2)ccc1Cl,·,·,·,–,·,·,·,·,
c1ccc(-c2[nH]c(-c3ccccc3)[n+](CC3CO3)c2-c2ccccc2)cc1 (stereo not given),–,–,–,–,·,·,·,·,CHT act confirm=25;HEK293 MP dye=–
C[n+]1c(-c2ccccc2)c2cc(N)ccc2c2ccc(N)cc21,9.2,–,–,–,·,·,·,·,CHT act confirm=38;HEK293 MP dye=-77
COc1cc(OC)c(OC)cc1CNCCc1cccc(F)c1,–,–,–,–,·,·,·,·,
CC(=O)CC(=O)C1C(=O)N(C)C(=O)N(C)C1=O,–,–,–,–,·,·,·,·,
CCSC1=NN1c1cc(C)nc(N)n1,–,–,–,–,·,·,·,·,
Cc1cc2c(C(F)(F)F)cc(=O)oc2c2c1NCCC2,–,–,–,–,18%,30%,–,–,
CCOC(=O)C1SC2(C(F)(F)F)CC1(O)c1c(C)cc(C)nc1O2 (stereo not given),–,25,–,–,–,–,–,–,
Nc1ccc2ccc3cccc[n+]3c2c1,–,–,–,–,·,·,·,·,
O=[N+]([O-])c1ccc(N2CCCCCC2)c2ncccc12,–,25,–,–,–,–,–,–,
CCOC(=O)C1(CCc2ccccc2)CCN(Cc2ccc(NC(C)=O)cc2)CC1,–,–,–,–,·,·,·,·,
CCOC(=O)C1CCN(C(C)C(=O)c2c[nH]c3ccccc23)CC1 (stereo not given),–,–,–,–,·,·,·,·,
O=C(COc1ccccc1)N1CCN(Cc2c[nH]c3ccccc23)CC1,–,–,–,–,·,·,·,·,
NS(=O)(=O)c1cccc(N2CCNCC2)c1,–,–,–,–,·,·,·,·,
